Consider six compounds from PubChem BioAssay (NCATS).

For test [1], the system named is MCC-26. Briefly: qHTS assay to identify novel small-molecules to repurpose for Merkel cell carcinoma treatment (AID 1296009). Further: nearly all actives have a fitted effect of over 60% in size. Conditions: MCC and control cell lines, CellTiter-Glo viability, 72 h; series mostly up to 46 µM. In short, it runs like this:
(§1)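 Luminescence from CellTiter-Glo, read 10 min after addition at room temperature, reported viability following a 72 hr, 37 degree celsius treatment with NPC or MIPE compounds in titration; values normalized to plate controls.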

Test [2] relates to MKL-1. The description is as above. Conditions: MCC and control cell lines, CellTiter-Glo viability, 72 h; series mostly up to 46 µM. In short, it runs like this:
as §1

Test [3] concerns MKL-2. The description is as above. The following applies: MCC and control cell lines, CellTiter-Glo viability, 72 h; series mostly up to 46 µM. In short, it runs like this:
as §1

Test [4] has as its system UISO. Described as above. Conditions: MCC and control cell lines, CellTiter-Glo viability, 72 h; series mostly up to 46 µM. In short, it runs like this:
as §1

The test system of test [5] is WaGa. Described as above. The following applies: MCC and control cell lines, CellTiter-Glo viability, 72 h; series mostly up to 46 µM. In short, it runs like this:
as §1

Test [6] deals with C33A. As to the kind of experiment: Primary qHTS to identify gynecologic anti-cancer compounds using libraries of approved drugs and bioactive compounds (AID 1345084). Further: nearly all actives have a fitted effect of over 55% in size. The following applies: Gynecologic cancer cell panel viability, ATPlite luminescence, 48 h; series mostly up to 57.5 µM. In short, it runs like this:
(§2)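 In this quantitative HTS, cell killing is estimated from loss of ATP-dependent luciferase light. Cells see five compound concentrations over a 48 h exposure.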

The test system of test [7] is CASKI. The test is described as above. Conditions: Gynecologic cancer cell panel viability, ATPlite luminescence, 48 h; series mostly up to 57.5 µM. In short, it runs like this:
as §2

The test system of test [8] is Es-2. Described as above. The following applies: Gynecologic cancer cell panel viability, ATPlite luminescence, 48 h; series mostly up to 57.5 µM. In short, it runs like this:
as §2

Test [9] concerns HeLa. The description is as above. The following applies: Gynecologic cancer cell panel viability, ATPlite luminescence, 48 h; series mostly up to 57.5 µM. In short, it runs like this: as §2
In test [10] the test system is Hek293T. The description is as above. The following applies: Gynecologic cancer cell panel viability, ATPlite luminescence, 48 h, control line for the selectivity index; series mostly up to 57.5 µM. In short, it runs like this: as §2
Test [11] relates to JEG-3. The test is described as above. The following applies: Gynecologic cancer cell panel viability, ATPlite luminescence, 48 h; series mostly up to 57.5 µM. In short, it runs like this:
as §2

Test [12] has as its system OV90. The description is as above. The following applies: Gynecologic cancer cell panel viability, ATPlite luminescence, 48 h; series mostly up to 57.5 µM. In short, it runs like this: as §2
Test [13] relates to PA-1. The description is as above. The following applies: Gynecologic cancer cell panel viability, ATPlite luminescence, 48 h; series mostly up to 57.5 µM. In short, it runs like this:
as §2

Test [14] has as its system SKOV3. The test is described as above. The following applies: Gynecologic cancer cell panel viability, ATPlite luminescence, 48 h; series mostly up to 57.5 µM. In short, it runs like this: as §2
Test [15] has as its system Tov-21-G. Described as above. Conditions: Gynecologic cancer cell panel viability, ATPlite luminescence, 48 h; series mostly up to 57.5 µM. In short, it runs like this:
as §2

Test [16] relates to Tov112D. The description is as above. The following applies: Gynecologic cancer cell panel viability, ATPlite luminescence, 48 h; series mostly up to 57.5 µM. In short, it runs like this: as §2
Test [17] in a line: Drug repurposing screens with cells derived from glioblastoma tumor samples (AID 1345199). Further: nearly all actives have a fitted effect of over 40% in size. Further: potency means the concentration at half of the fitted maximal effect. Conditions: GBM patient neurospheres viability, ATP luminescence, 48 h. In short, it runs like this:
(§3)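 Primary testing used CD133+ neurospheres from four GBM patients, seven concentrations, 48 h exposure and ATP-based viability; confirmation added three slower-growing patient lines.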

Test [18] relates to astro. The test is described as above. The following applies: viability, ATP luminescence, 48 h; series mostly up to 45.9 µM. In short, it runs like this: as §3
The test system of test [19] is CAOV3. Briefly: Primary qHTS to identify gynecologic anti-cancer compounds using libraries of approved drugs and bioactive compounds (AID 1345084). Further: nearly all actives have a fitted effect of over 55% in size. Conditions: Gynecologic cancer cell panel viability, ATPlite luminescence, 48 h; series mostly up to 57.5 µM. In short, it runs like this:
as §2

Test [20] relates to NIH3T3. Briefly: qHTS assay to identify novel small-molecules to repurpose for Merkel cell carcinoma treatment (AID 1296009). Further: nearly all actives have a fitted effect of over 60% in size. Conditions: MCC and control cell lines, CellTiter-Glo viability, 72 h; at 44.8 µM (top of the series) unless noted. In short, it runs like this: as §1
Where [21] appears, read: at 45.9 µM (top of the series), tumour line B.
[22] abbreviates: at 45.9 µM (top of the series), tumour line D.
Where [23] appears, read: at 46.1 µM (top of the series), tumour line C.

Values joined by “and” are separate entries in the source; they are usually repeats but may differ in a detail not shown here. Equal entries are not always repeated. Inconclusive results are not listed. A number with no mark means an inactive call. Active and inactive are the calls of the source. The call rests on the fitted dose curve; in most records, active means well fitted curve in the direction sought with a large enough effect; inconclusive means small, poorly fitted or top-dose-only effect, or another doubt; inactive means no such curve, though single readings can be large; an effect the other way counts as inactive or inconclusive.
On the % scale 0 is the no-effect control and ±100 the full control effect.

Turning to `Cc1ccc2c(n1)Oc1ccc(C(C)C(=O)OCC(=O)N(C)C)cc1C2` (centres undefined), the Potency entry in [1], in [2], in [3], in [4], in test [5] and in [6] was “inactive” each time. The Potency entry in [7], in test [8], in [9], in [10], in test [11] and in test [12] was “inactive” each time. Further, the Potency result in test [13], in test [14], in [15], in test [16] and in [18] was “inactive” throughout. Moreover, the activity, negative = cell killing is -2.21% and -4.54% in test [17] (setting [21]); -24.2% and -10.3% in test [17] (setting [22]); -14.5% and 2.44% in test [17] (setting [23]).

Regarding `C/C(=N\O)c1ccc(OCC(=O)N2CCCCC2)cc1`, the Potency result in test [1], in [2], in test [3], in [4], in [5] and in [6] was “inactive” throughout. The Potency entry in test [19], in test [7], in test [9], in [10], in [13] and in test [16] was “inactive” each time.

In the case of `Nc1nc2ccc([N+](=O)[O-])cc2s1`, the Potency result in test [1], in [2], in test [3], in test [6], in [7] and in test [8] was “inactive” each time. The Potency result in test [11], in [12], in [13], in test [15] and in [16] was “inactive” in each case. For the same compound, the activity, negative = cell killing in test [17] (at 91.6 µM (top of the series), tumour line B) is -13.3%; in [17] (at 99.2 µM (top of the series), tumour line C) it was -20.5%. Also, the Potency in test [17] (tumour line A) is 39.8 µM (active).

Turning to `Nc1ccc(O)c(C(=O)O)c1`, the Potency entry in [1], in [2], in [3], in test [4], in [5] and in test [6] was “inactive” in each case. Also, the Potency entry in test [19], in test [7], in [8], in test [9], in test [10] and in [11] was “inactive” throughout. In addition, the Potency result in [12], in [13], in [14], in test [15] and in test [16] was “inactive” throughout. Also, in test [20], the compound was classed as inactive. For the same compound, the activity, negative = cell killing is -12.4% in [17] (setting [21]), 5.07% in test [17] (setting [22]) and 2.81% in test [17] (setting [23]).

Turning to `CC(N)C(=O)OC(C)(C)Cc1ccc(Cl)cc1` (centres undefined), the Potency result in test [1], in test [2], in test [3], in test [4], in [5] and in test [6] was “inactive” in each case. The Potency result in test [19], in [7], in test [8], in [9], in [11] and in [12] was “inactive” throughout. Further, the Potency result in test [13], in test [14], in test [15], in test [16] and in [18] was “inactive” each time. Further, the activity, negative = cell killing was -21.1% in test [17] (setting [21]) and -21.2% in test [17] (setting [22]). Further, the Potency in [17] (tumour line A) is 20 µM (active).

As for `CCCCCCCCCCCCCCCC(=O)OC(C)C`, the Potency entry in [1], in test [2], in test [3], in [4], in test [5] and in test [6] was “inactive” each time. Also, the Potency result in [19], in test [7], in test [8], in test [9], in test [10] and in test [11] was “inactive” each time. Moreover, the Potency result in [12], in test [13], in test [14], in test [15] and in [16] was “inactive” in each case. In addition, the compound was called inactive in test [20]. Besides, the activity, negative = cell killing is -2.41% in test [17] (setting [21]); -2.14% in test [17] (setting [22]); -26.7% in test [17] (at 46 µM (top of the series), tumour line A); 4.29% in test [17] (setting [23]).
